Among the test systems are RPMI-8226 leukemia; OVCAR-8 ovarian; OVCAR-5 ovarian; OVCAR-4 ovarian; SK-OV-3 ovarian; IGROV1 ovarian; OVCAR-3 ovarian; HS 578T breast; NCI/ADR-RES ovarian; T-47D breast; MDA-MB-435 melanoma; SW-620 colon; MCF7 breast; HCT-116 colon; HCC-2998 colon; KM12 colon; MDA-MB-468 breast.
Assay in all cases: NCI-60 one-dose screen, 48 h (100 = growth as untreated, 0 = no growth, -100 = all killed)
What all share (settings): 10 µM unless noted

Structures are written as SMILES. About 83,000 compounds went through this panel and 20% of them were active in at least one assay; those are over-represented in the sample as a whole.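 The endpoint reported here, percent growth, reads 100 for growth as untreated, 0 for no net growth and -100 for all cells dead.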 Calls of active or inactive are those of the source. The calls were made as follows: active = growth percent below 10; inactive = the rest.

`COc1ccc(C(=O)/C=C/c2ccc3ccccc3c2)cc1S(N)(=O)=O`: the growth was -17.5% (active) with RPMI-8226 leukemia; -60.6% (active) with OVCAR-8 ovarian; -43.4% (active) in the experiment on OVCAR-5 ovarian; 32.5% (inactive) in the experiment on OVCAR-4 ovarian; 22.5% (inactive) with SK-OV-3 ovarian; -8.23% (active) with IGROV1 ovarian. The growth with OVCAR-3 ovarian is -41.9% (active); with HS 578T breast, 68.8% (inactive); with NCI/ADR-RES ovarian it was 18.9% (inactive); in the experiment on T-47D breast, -39.5% (active); in the experiment with MDA-MB-435 melanoma it was 1.97% (active); in the experiment with SW-620 colon it was -42.8% (active). For the same molecule, the growth was -75.2% (active) in the experiment on MCF7 breast; -97.8% (active) with HCT-116 colon; -76.9% (active) in the experiment with HCC-2998 colon; -74% (active) with KM12 colon; -67% (active) with MDA-MB-468 breast.
Turning to `CN1CCN(c2ccc3c(c2)nc(NNC(=O)c2cnccn2)c2cccn23)CC1`, the growth was 5.23% (active) in the experiment with RPMI-8226 leukemia; -79.4% (active) with OVCAR-8 ovarian; -25% (active) with OVCAR-5 ovarian; -37.6% (active) in the experiment with OVCAR-4 ovarian; -51.3% (active) in the experiment with SK-OV-3 ovarian; 12.4% (inactive) with IGROV1 ovarian. The growth in the experiment on OVCAR-3 ovarian was -19.7% (active); with HS 578T breast it was 34.1% (inactive); in the experiment on NCI/ADR-RES ovarian, -10% (active); in the experiment with T-47D breast, -55.6% (active); in the experiment on MDA-MB-435 melanoma, 5.71% (active); in the experiment on SW-620 colon it was 9.85% (active). Besides, the growth in the experiment with MCF7 breast was -39.1% (active); in the experiment on HCT-116 colon, -52.1% (active); with HCC-2998 colon, -44.5% (active); with KM12 colon, 1.89% (active); in the experiment with MDA-MB-468 breast, -42.2% (active).
Take `COc1ccc(C(=O)Nc2n[nH]c(Nc3ccccc3)c2C#N)cc1`: the growth in the experiment on RPMI-8226 leukemia is 133% (inactive); in the experiment on OVCAR-8 ovarian, 111% (inactive); in the experiment with OVCAR-4 ovarian, 118% (inactive); in the experiment with SK-OV-3 ovarian, 119% (inactive); in the experiment on IGROV1 ovarian it was 105% (inactive); in the experiment on OVCAR-3 ovarian, 111% (inactive). Also, the growth is 114% (inactive) with HS 578T breast; 109% (inactive) with NCI/ADR-RES ovarian; 113% (inactive) in the experiment with T-47D breast; 118% (inactive) with MDA-MB-435 melanoma; 102% (inactive) in the experiment with SW-620 colon; 94.8% (inactive) in the experiment with MCF7 breast. In addition, the growth in the experiment with HCT-116 colon was 105% (inactive); in the experiment on HCC-2998 colon, 120% (inactive); with KM12 colon, 112% (inactive); in the experiment with MDA-MB-468 breast, 112% (inactive).
As to `Nc1n[nH]c2cccc(C#Cc3cccc(NC(=O)c4cccc(Cl)c4)c3)c12`, the growth with RPMI-8226 leukemia is 29.9% (inactive); in the experiment on OVCAR-8 ovarian, 21.4% (inactive); in the experiment on OVCAR-5 ovarian, 53.2% (inactive); in the experiment on OVCAR-4 ovarian, 39.9% (inactive); with SK-OV-3 ovarian it was 15.7% (inactive); in the experiment on IGROV1 ovarian, 21.6% (inactive). The growth in the experiment on OVCAR-3 ovarian is 43.3% (inactive); in the experiment with HS 578T breast, 43.2% (inactive); in the experiment with NCI/ADR-RES ovarian it was 25.6% (inactive); in the experiment on T-47D breast it was 7.26% (active); with MDA-MB-435 melanoma it was 22.7% (inactive); in the experiment on SW-620 colon, 42.1% (inactive). Moreover, the growth in the experiment on MCF7 breast was 15.9% (inactive); in the experiment on HCT-116 colon, 12.3% (inactive); with HCC-2998 colon it was 30.4% (inactive); in the experiment on KM12 colon, 20.2% (inactive); in the experiment on MDA-MB-468 breast, 46% (inactive).
`CC(=O)N1CCN(Cc2ccc3c(NNC(=O)c4cnccn4)nc4cc(F)ccc4n23)CC1`: the growth in the experiment on RPMI-8226 leukemia was 25.7% (inactive); in the experiment on OVCAR-8 ovarian, 17.2% (inactive); with OVCAR-5 ovarian, 50.1% (inactive); in the experiment on OVCAR-4 ovarian, 32.6% (inactive); with SK-OV-3 ovarian, 25% (inactive); with OVCAR-3 ovarian, 56.7% (inactive). Also, the growth was 56.3% (inactive) in the experiment with HS 578T breast; 7.69% (active) in the experiment on NCI/ADR-RES ovarian; 16.4% (inactive) with T-47D breast; 37.4% (inactive) in the experiment on MDA-MB-435 melanoma; 38.8% (inactive) in the experiment with SW-620 colon; 16.4% (inactive) with MCF7 breast. Also, the growth is 19.5% (inactive) with HCT-116 colon, 61.3% (inactive) with HCC-2998 colon, 32.6% (inactive) in the experiment on KM12 colon and 6.88% (active) with MDA-MB-468 breast.
For `COc1ccc(C(=O)/C=C/c2cccc(Cl)c2)cc1S(N)(=O)=O`, the growth with RPMI-8226 leukemia was -5.22% (active); with OVCAR-8 ovarian, -70.3% (active); in the experiment with OVCAR-4 ovarian it was 46.4% (inactive); in the experiment on SK-OV-3 ovarian, 49.8% (inactive); with IGROV1 ovarian, 6.51% (active); in the experiment with OVCAR-3 ovarian, -58.8% (active). In addition, the growth is 95.4% (inactive) in the experiment with HS 578T breast; 14.3% (inactive) in the experiment with NCI/ADR-RES ovarian; -53.8% (active) in the experiment with T-47D breast; 14% (inactive) with MDA-MB-435 melanoma; -19.9% (active) in the experiment with SW-620 colon; -67% (active) in the experiment on MCF7 breast. In addition, the growth in the experiment with HCT-116 colon was -64.2% (active); in the experiment with HCC-2998 colon, 1.16% (active); in the experiment with KM12 colon, -57.9% (active); with MDA-MB-468 breast it was -53.8% (active).
Turning to `COc1ccc(C2=NN(c3ccccc3)C(c3ccc(OCc4ccccc4)c(OC)c3)C2)cc1OC` (stereo not drawn), the growth was 120% (inactive) in the experiment with RPMI-8226 leukemia; 92.6% (inactive) with OVCAR-8 ovarian; 102% (inactive) in the experiment with OVCAR-5 ovarian; 113% (inactive) in the experiment on OVCAR-4 ovarian; 98.1% (inactive) in the experiment with SK-OV-3 ovarian; 109% (inactive) in the experiment with OVCAR-3 ovarian. The growth with HS 578T breast is 94.1% (inactive); in the experiment with NCI/ADR-RES ovarian it was 109% (inactive); with T-47D breast, 89.4% (inactive); with MDA-MB-435 melanoma it was 105% (inactive); with SW-620 colon, 101% (inactive); with MCF7 breast it was 84.8% (inactive). Further, the growth was 85.9% (inactive) with HCT-116 colon, 117% (inactive) in the experiment with HCC-2998 colon, 91.8% (inactive) with KM12 colon and 105% (inactive) in the experiment on MDA-MB-468 breast.
`CN1CCN(c2ccc3c(c2)nc(NNC(=O)c2ncccn2)c2cccn23)CC1`: the growth was 28.4% (inactive) in the experiment with RPMI-8226 leukemia; -4.43% (active) with OVCAR-8 ovarian; -62.9% (active) in the experiment on OVCAR-5 ovarian; -41.7% (active) with OVCAR-4 ovarian; -13.2% (active) in the experiment with SK-OV-3 ovarian; 11.3% (inactive) in the experiment with IGROV1 ovarian. For the same molecule, the growth with OVCAR-3 ovarian was -22.8% (active); with HS 578T breast, 26.5% (inactive); with NCI/ADR-RES ovarian, 4.15% (active); with T-47D breast, -22.3% (active); in the experiment with MDA-MB-435 melanoma, -45.7% (active); in the experiment on SW-620 colon it was -6.01% (active). The growth in the experiment on MCF7 breast was -17.6% (active); with HCT-116 colon, 0.844% (active); in the experiment on HCC-2998 colon, -87.7% (active); in the experiment with KM12 colon, -14.2% (active); in the experiment with MDA-MB-468 breast it was -42.8% (active).
For the molecule `Cc1ccc(-c2nnc3ccc(N/N=C/c4ccccc4)nn23)cc1`, the growth with RPMI-8226 leukemia is 80.6% (inactive); in the experiment with OVCAR-8 ovarian, 87.1% (inactive); in the experiment on OVCAR-5 ovarian it was 107% (inactive); in the experiment on OVCAR-4 ovarian, 69.1% (inactive); in the experiment with SK-OV-3 ovarian, 100% (inactive); with IGROV1 ovarian it was 98.9% (inactive). Also, the growth was 30.3% (inactive) in the experiment with OVCAR-3 ovarian; 46.6% (inactive) in the experiment on HS 578T breast; 84.1% (inactive) in the experiment on NCI/ADR-RES ovarian; 98.8% (inactive) with T-47D breast; 76.1% (inactive) in the experiment on MDA-MB-435 melanoma; 90.6% (inactive) in the experiment on SW-620 colon. For the same molecule, the growth was 47.9% (inactive) with MCF7 breast; 99.5% (inactive) in the experiment on HCT-116 colon; 111% (inactive) in the experiment on HCC-2998 colon; 57.2% (inactive) in the experiment with KM12 colon; 91.4% (inactive) in the experiment with MDA-MB-468 breast.
In the case of `COc1ccc(C(=O)/C=C/c2cccc3ccccc23)cc1S(N)(=O)=O`, the growth was -10.6% (active) in the experiment with RPMI-8226 leukemia; -13.6% (active) with OVCAR-8 ovarian; 1.13% (active) with OVCAR-5 ovarian; 43.5% (inactive) with OVCAR-4 ovarian; 44.7% (inactive) in the experiment with SK-OV-3 ovarian; 38.7% (inactive) in the experiment with IGROV1 ovarian. For the same molecule, the growth is -50.7% (active) in the experiment on OVCAR-3 ovarian; 55.2% (inactive) with HS 578T breast; 15.1% (inactive) in the experiment with NCI/ADR-RES ovarian; -2.6% (active) in the experiment on T-47D breast; 5.32% (active) with MDA-MB-435 melanoma; -16.1% (active) with SW-620 colon. Further, the growth was -60.3% (active) in the experiment with MCF7 breast; -91.9% (active) in the experiment with HCT-116 colon; -70.2% (active) in the experiment on HCC-2998 colon; -61.2% (active) with KM12 colon; -55.7% (active) in the experiment on MDA-MB-468 breast.
For `O=C1N/C(=N\c2nccs2)S/C1=C\C=C/c1ccccc1`, the growth in the experiment on RPMI-8226 leukemia was 39.4% (inactive); with OVCAR-8 ovarian, 13.7% (inactive); in the experiment with OVCAR-5 ovarian it was 61.8% (inactive); in the experiment on OVCAR-4 ovarian it was 44.5% (inactive); with SK-OV-3 ovarian, 77.7% (inactive); with IGROV1 ovarian, 30.3% (inactive). Besides, the growth in the experiment on OVCAR-3 ovarian is 50.7% (inactive); in the experiment on HS 578T breast, 85.2% (inactive); in the experiment with NCI/ADR-RES ovarian it was 37.4% (inactive); in the experiment on T-47D breast, 32.7% (inactive); in the experiment on MDA-MB-435 melanoma, 44.5% (inactive); in the experiment with SW-620 colon, 41% (inactive). For the same molecule, the growth with MCF7 breast was 16.1% (inactive); with HCT-116 colon it was 12.1% (inactive); in the experiment on HCC-2998 colon it was 75.7% (inactive); in the experiment with KM12 colon, 38% (inactive); with MDA-MB-468 breast, 44.2% (inactive).
As to `Cc1cnc(C(=O)NNc2nc3cc(F)ccc3n3c(C(=O)N4CC5CC(C4)N5)ccc23)cn1`, the growth with RPMI-8226 leukemia is 48.1% (inactive); with OVCAR-8 ovarian, 20.2% (inactive); in the experiment on OVCAR-5 ovarian, 48.7% (inactive); with OVCAR-4 ovarian it was 38.4% (inactive); with SK-OV-3 ovarian it was 25.8% (inactive); in the experiment on IGROV1 ovarian it was 39.9% (inactive). Further, the growth with OVCAR-3 ovarian was 50.1% (inactive); with HS 578T breast it was 62.9% (inactive); in the experiment with NCI/ADR-RES ovarian, 67% (inactive); in the experiment on T-47D breast, 32.1% (inactive); with SW-620 colon, 32% (inactive); in the experiment with MCF7 breast it was 18.7% (inactive). The growth was 17.5% (inactive) with HCT-116 colon, 58.7% (inactive) with HCC-2998 colon and 39.8% (inactive) in the experiment on KM12 colon.

These data come from PubChem BioAssay (NCI).
